NS1 inh: influenza NS1 inhibition. Potency, µM (top dose mostly 46.1 µM), inactives show at the top dose activity, positive = more growth. hit rate 0.4% among 270,000. AID 2326; calls by dose curve; further: potency means the concentration at half of the fitted maximal effect; actives are rising curves; nearly all actives have a fitted effect of over 50% in size
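OD600 was taken as the measure of yeast growth restored by compound in an NS1-expressing S. cerevisiae strain. Cells had been washed out of glucose medium and diluted 1:100 into galactose -URA medium, pH 6.0.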
CHX counter: counter-screen for Shiga toxin inhibitors: cycloheximide protein synthesis inhibition. cell reporter, cycloheximide protein synthesis inhibition counterscreen. max response, %. hit rate 12% among 300,000; in the data active means max response mostly above about 13%, no sharp cut-off; inactive means mostly below about 14%; further: read at 38.3 µM for the half of the compounds with a filed dose; 0% is about no effect
Pf growth 48h: P. falciparum growth inhibition at 48 hours (one generation). P. falciparum luciferase growth in erythrocytes, 48 h. Potency, µM (highest dose often 28.7 µM), for the others: at the highest dose activity change, negative = inhibition, most hits filed as inhibitors. hit rate 5.9% among 310,000; further: potency means the concentration at half of the fitted maximal effect; on the % scale 0 is the no-effect control and ±100 the full control effect
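Luminescence readout; reporter = integrated firefly luciferase in P. falciparum. RBC culture at 2% hematocrit, 0.1% parasitemia final, 37 C/5% CO2; decreased signal taken as growth inhibition.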
Shiga inhibitor: inhibitors of Shiga toxin in Vero cells | hit rate 9.2% among 290,000 | inhibition, % at 38.7 µM | Vero cells, Shiga toxin protein synthesis inhibition reporter; in the data active means inhibition mostly above about 28%, no sharp cut-off; inactive means mostly below about 43%; further: 0% is about no effect
Pf growth 96h: P. falciparum growth inhibition at 96 hours | P. falciparum luciferase reporter growth, 96 h | Potency, µM (doses to about 28.7 µM), without a hit: top-dose activity change, negative = inhibition, actives largely listed as inhibitors | hit rate 6.9% among 320,000 | AID 504834; further: potency means the concentration at half of the fitted maximal effect; on the % scale 0 is the no-effect control and ±100 the full control effect
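96 h incubation, 37 C, 5% CO2, of luciferase-reporter P. falciparum-infected RBCs (2% hematocrit, 0.05% parasitemia final) with test compounds; endpoint luminescence.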
An asterisk follows results filed as active; ? = inconclusive; nt = no result given. Only some compounds are listed: those with a hit (about 21% of all), similar ones and a draw of the others. Unless noted, the call rests on the fitted dose curve; in most records, active means well fitted inhibition curve with a large enough effect; inconclusive means small, poorly fitted or top-dose-only effect, or another doubt; inactive means no such curve, though single readings can be large or run the other way.

SMILES | NS1 inh | CHX counter | Pf growth 48h | Shiga inhibitor | Pf growth 96h
Cc1c(NC(=O)CN2CCN(c3ccccc3)CC2)c(=O)n(-c2ccccc2)n1C | 5% | -1 | 15% | -18 | 35%
Cn1c2c(c(=O)n(C)c1=O)NC1(N2)C(=O)Nc2ccccc21 (centres undefined) | -5% | -1 | ? | -7 | ?
O=C(Cn1nnc(-c2cccs2)n1)NCc1cccs1 | nt | 65* | 12% | 11 | 10%
COc1cc(OC)c2cc(C(=O)N/N=C/c3ccccc3O)[nH]c2c1 | 1% | -1 | nt | 5 | 4.7µM*
CN(C)S(=O)(=O)c1cccc(NC(=O)c2ccc(COc3ccccc3)cc2)c1 | -6% | 13 | ? | 17 | ?
CCOC(=O)C1=C(C)NC(SC)=C(C#N)C1CC(C)C (centres undefined) | 4% | -1 | 1.7µM* | -17 | ?
Cc1ccccc1OCc1nc2ccccc2c(=O)n1/N=C/c1cn[nH]c1-c1ccc(Br)cc1 | ? | 13* | ? | 23 | 5.2µM*
C/C=C\c1ccc(OC)cc1 | nt | nt | -17% | nt | 7%
CCc1nc(CNC(=O)C2CCC(=O)N(CCc3cccc(F)c3)C2)no1 (centres undefined) | 0% | 9 | 20% | 36 | ?
Cc1ccc(CNC(=O)CCC2CCCN(Cc3cccc4ncccc34)C2)o1 (centres undefined) | -7% | 11* | ? | 24 | -22%
O=C(CSc1c2c(nc3ccc(Cl)cc13)CCCC2)NCCCN1CCOCC1 | nt | -3 | ? | -15 | ?
CCOC(=O)c1c(C)[nH]c(C(=O)C(C)OC(=O)c2ccc(NC(=O)CC#N)cc2)c1C (centres undefined) | nt | nt | 8.3µM* | nt | 10µM*
COC(=O)CCCCCCCC(=O)Nc1nnc(C(F)(F)F)s1 | -8% | -2 | 13% | 10 | 17%
S=C1NCCOCCNC(=S)NCCOCCOCCOCCN1 | 9% | -2 | -4% | -1 | 19%
O=C(NCC1OCCCN1S(=O)(=O)c1cc(F)ccc1F)C(=O)NC1CCCCCC1 (centres undefined) | nt | 15* | 5% | 6 | -17%
CC(C(=O)O)n1nnc2ccccc21 (centres undefined) | -2% | -2 | 33% | 11 | 58%
COc1cc(/C=N/OCC(=O)Nc2cc(C)cc(C)c2)ccc1OCc1ccc(Cl)cc1 | 2% | 92* | 172% | 107* | -36%
C#CCN(CC=C)C(=O)c1cccc(OC2CCN(S(C)(=O)=O)CC2)c1 | 5% | 3 | 2% | -3 | ?
COc1cccc(NC(=O)Nc2ccc(C(C)(C)C)cc2)c1 | -42% | 25* | ? | 51* | 32%
O=C1CC(C(=O)N2CCCc3ccccc32)CN1c1ccc(F)cc1 (centres undefined) | 10% | 25* | 7% | 75* | ?
Cc1ccc(Oc2ccc(NC(=O)c3ccco3)cc2)cc1 | -219% | 67* | 0.93µM* | 99* | -2%
O=C(NCC1CC1)c1ccccc1Cl | 6% | -2 | 4% | 4 | 7%
COc1cccc(-n2c(CN3CCN(c4ccccc4)CC3)nc3ccc([N+](=O)[O-])cc3c2=O)c1 | 21% | -1 | ? | -14 | ?
COc1ccc(-n2c(Cc3cccn3C)nnc2SCC(=O)NCc2ccccc2Cl)cc1 | -8% | 1 | 9.3µM* | -9 | 12µM*
CN1CCC(=O)N([C@H](CSc2ccccc2)c2ccccc2)CC1 | -11% | 18* | 32% | 58 | 23%
SMILES | NS1 inh | CHX counter | Pf growth 48h | Shiga inhibitor | Pf growth 96h
O=C1CCN(Cc2ccccc2)CCN1CCOc1ccccc1 | -25% | 42* | 75% | 76* | 85%
NC(=O)c1ccc(NCCCN2CCOCC2)c([N+](=O)[O-])c1 | 1% | -3 | 8% | -17 | -1%
CCC1(CC)NC(=O)N(CC(=O)OCC(=O)NC(=O)c2ccccc2OC)C1=O | nt | nt | -4% | nt | 9%
CC(=O)c1ccc(N2CCN(CC(O)COC(c3ccccc3)c3ccccc3C)CC2)cc1 (centres undefined) | -9% | -2 | 10µM* | -1 | ?
Cc1ccccc1OCC(=O)Nc1nc2ccccc2[nH]1 | nt | 32* | 166% | 108* | -16%
COc1cc(S(=O)(=O)N2CCCN(C)CC2)ccc1NC(C)=O | 2% | -3 | 1% | 15 | 23%
CCCCCCC1/C(=N/O)CCC1C(=O)OC (centres undefined) | -2% | -1 | 3% | -17 | 2%
O=C(Nc1ccc(NC(=O)C2CC2)nc1)c1cccc(F)c1 | -4% | 47* | 35% | 59* | -3%
CN1C(=O)/C(=C2\SC(N3CCCCCC3)=NC2=O)c2ccccc21 | -3% | 20* | nt | 32 | 4.1µM*
